The values that follow come from PubChem BioAssay AID488890 (Southern Research Specialized Biocontainment Screening …, 2010).

About 1,300 (0.41%) of roughly 320,000 compounds were called active. Inconclusive results (about 3%) are left out. The rule behind the calls is not given here. These entries were drawn from the full list. Potency and affinity values are given separately.

The nature of the assay: growth inhibition of non-replicating M. tuberculosis (AID 488890).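 Note: plate controls were DMSO cells for no effect and high antibiotic wells for full effect.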 To be noted: Mycobacterium tuberculosis non-replicating, at 25 µM, stronger effect = higher value.
Broadly, the inhibition is the drop in the measured response relative to a control, in per cent. With `O=C1OC[C@H]2CCCN2C(=O)[C@@H](CC(=O)N(CCO)Cc2ccccc2)C/C=C\C[C@H]1Cc1ccc(F)cc1`, the inhibition came out at 47.4%.
Regarding `O=C1NNC(c2ccccc2)=N/C1=C\c1ccccc1`, the inhibition was -6.71%.
Take `CSc1ccccc1C(=O)NCCCOC(C)C`: the inhibition is -17.5%.
In the case of `O=C(O)/C=C/C(=O)NCCCc1ccccc1`, the inhibition was 18.7%.
On to `CC1=C(C(=O)OCCOC(C)C)C(c2cc3c(cc2Br)OCO3)C2=C(CCCC2=O)N1` (stereo not drawn), for which the inhibition turned out to be 12.9%.
The figure for `COc1cc(CC(CC(=O)O)CC(C)OCc2ccccc2)cc(OC)c1` (stereo not drawn) is 24.2%; for `COc1ccc(COC(=O)c2ccc3c(=O)n4c(nc3c2)CCC4)cc1F` it is -0.76%; for `CN(Cc1cccc(F)c1)C(=O)c1ccc2c(=O)n3c(nc2c1)CCC3` it is -4.16%.
In the case of `O=C(COc1ccccc1Cl)NNC(=O)c1ccc2c(=O)n3c(nc2c1)CCC3` it was -23%.
With `O=C(c1ccc2c(=O)n3c(nc2c1)CCCCC3)N1CCN(c2ccc([N+](=O)[O-])cc2)CC1`, the inhibition stood at 25.7%.
In the case of `O=C(Nc1ccc2nc3n(c(=O)c2c1)CCCC3)c1cccc([N+](=O)[O-])c1`, the inhibition is -20.7%.
As for `COc1ccc(CN(C)C(=O)c2ccc3c(=O)n4c(nc3c2)CCC4)cc1`, the inhibition was -3.83%.
`CC(OC(=O)c1ccc2c(=O)n3c(nc2c1)CCC3)C(N)=O` (stereo not drawn): the inhibition is -8.53%.
In the case of `O=C(NNC(=O)c1ccccc1Cl)c1ccc2c(=O)n3c(nc2c1)CCC3` it was 1.89%; in that of `CC1CCCCN1S(=O)(=O)c1ccc(S(=O)(=O)N2CCCC2)cc1` (stereo not drawn), 4.73%; in that of `CCOc1ccc(CCNS(=O)(=O)c2cc3c(cc2C)NC(=O)CO3)cc1OCC`, 16.2%.
In the case of `O=C(Cc1cccc2ccccc12)Nc1ccccc1Br` it was 12.5%.
As to `CC(=O)Nc1nnc(SCC(=O)NCc2ccc3c(c2)OCO3)s1`, the inhibition was -14.9%.
The figure for `Cc1ccc(C(=O)NCc2ccc3c(c2)OCO3)cc1Cl` is 45.9%; for `Cc1ccc(CS(=O)(=O)CCC(=O)N2CCC3(CC2)OCCO3)cc1` it is -11.2%.
As to `Cc1ccc(S(=O)(=O)Nc2ccccc2F)cc1C(=O)NCCCN1CCCC1=O`, the inhibition was -4.79%.
In the case of `CCOC(=O)c1c(S(=O)(=O)Nc2ccc(C)c(F)c2)c(C)n(C)c1C` it was -0.18%; in that of `CC1(C)CC(=O)C(C2=NC3(CCCCCC3)Cc3ccccc32)=C(O)C1`, -2.29%.
The figure for `CS(=O)(=O)N1CCC(C(=O)Nc2cc(Cl)ccc2Cl)CC1` is -6.65%; for `CC(C)c1cc(C(=O)N2CCN(C(c3ccccc3)c3ccccc3)CC2)no1` it is 21.3%; for `NC(=O)[C@@H]1CC2(CC(c3cccc(NC(=O)CC(c4ccccc4)c4ccccc4)c3)=NO2)CN1C(=O)[C@@H]1CCC(=O)N1` (stereo partly drawn) it is 14.1%.
On to `CCc1nnc(NC(=O)C2Cc3ccccc3CN2S(=O)(=O)CC)s1` (stereo not drawn), for which the inhibition is 5.84%.
The figure for `CC(OC(=O)c1ccc2c(=O)n3c(nc2c1)CCCCC3)C(=O)Nc1ccc(F)cc1Cl` (stereo not drawn) is 2.57%; for `O=C(Nc1ccc(F)cc1)c1ccc2c(=O)n3c(nc2c1)CCCCC3` it is 21.9%.
The figure for `O=C(NNC(=O)c1ccc2c(=O)n3c(nc2c1)CCC3)c1ccc(F)cc1` is -18.9%.
The figure for `CCOc1ccc(CCNC(=O)c2ccc3c(=O)n4c(nc3c2)CCCCC4)cc1` is 51%; for `CC(OC(=O)c1ccc2c(=O)n3c(nc2c1)CCCCC3)C(=O)Nc1ncc(Cl)cc1Cl` (stereo not drawn) it is 29.8%; for `CCOc1ccc(NC(=O)c2ccc3c(=O)n4c(nc3c2)CCCCC4)cc1` it is 20.7%.
Turning to `CNS(=O)(=O)c1cccc(C(=O)OCC(=O)N2c3ccccc3CC2C)c1` (stereo not drawn), the inhibition was -1.88%.
In the case of `Fc1ccc(-c2n[nH]c(=S)c3ccccc23)cc1` it was 15.8%.
In the case of `CCOc1ccc(NC(=O)Nc2ccc3c(c2)CCC3)cc1` it was -9.82%; in that of `Cc1cc(F)ccc1Oc1cc(NN2CCCCC2)c([N+](=O)[O-])cc1[N+](=O)[O-]`, 8.26%; in that of `CC(Oc1ccc(S(=O)(=O)N2CCCC2)cc1[N+](=O)[O-])C(=O)NC1(C#N)CCCCC1` (stereo not drawn), 9.55%.
The figure for `COc1cccc(CNC(=O)C2CCN(c3cnccn3)CC2)c1` is -3.9%; for `O=C1NC(=O)N(CCc2ccc(F)cc2)C(=O)/C1=C/c1cccs1` it is 2.97%; for `O=C1NC(=O)N(CCc2ccc(F)cc2)C(=O)/C1=C/c1ccco1` it is 22.4%.
For `O=C(c1ccccc1NS(=O)(=O)c1cccs1)N1CCOCC1`, the inhibition was 6.22%.
For the compound `Cc1cc(OCC(=O)Nc2ncn[nH]2)ccc1Cl`, the inhibition was determined as 30.6%.
For `CCCn1nnc(NC(=O)COc2ccccc2Cl)n1`, the inhibition worked out at 67.3%.
Regarding `CCCCn1nnc(NC(=O)COc2cc(C)ccc2C(C)C)n1`, the inhibition amounted to 64%.
The figure for `Cc1cccc(OCC(=O)Nc2nonc2NC(=O)COc2cccc(C)c2)c1` is 48%; for `Cc1cccc(N2CC(C(=O)Nc3ccc4c(c3)OCCO4)CC2=O)c1C` (stereo not drawn) it is -5.78%.
In the case of `CCc1cc2c(=O)c(-c3nc(C)cs3)coc2cc1O` it was 13.5%; in that of `COCCNC(=O)C1CCC(=O)N1S(=O)(=O)c1ccc(C)cc1` (stereo not drawn), 1.96%.
Take `Cc1[nH]n(-c2ccccc2)c(=O)c1C=Nc1cccc2cccnc12`: the inhibition was 33.6%.
Consider `Cc1[nH]n(-c2ccccc2)c(=O)c1C=Nc1cccc(F)c1`, for which the inhibition came out at 5.36%.
The figure for `O=C(Cc1ccccc1F)N1CCN(CC(=O)N2CCCC2)CC1` is 8.24%; for `CCOC(=O)CSc1nnc(CCc2nc3ccccc3[nH]2)n1C` it is -4.77%; for `COc1ccc2occ(C(=O)c3ccccc3)c2c1` it is 3.51%.
`Cc1ccc(C(=O)c2coc3ccc(OCC(=O)O)cc23)cc1`: the inhibition is -4.9%.
As for `CNC(=S)NNC(=O)c1cn(C)nc1C`, the inhibition was -3%.
As to `CCn1ccc(C(=O)NCCCN2CCCC2=O)n1`, the inhibition worked out at 5.42%.
In the case of `Cc1c([N+](=O)[O-])c([N+](=O)[O-])nn1CC(=O)N1CCOCC1` it was 1.03%; in that of `O=C(O)C1C2C=CC(CC2)C1C(=O)O` (stereo not drawn), 1.2%; in that of `O=C(C[C@@H]1C/C=C\CCCC(=O)OC[C@@H]2CCCN2C1=O)N[C@@H](CO)Cc1ccccc1`, 0.26%.
The figure for `Cc1ccc(O)c(NC(=O)c2ccco2)c1` is 15.1%.
The figure for `CS(=O)(=O)c1ccccc1-c1nnc(NC(=O)c2ccc(S(=O)(=O)N3CCCC3)cc2)o1` is -2%.
Take `CS(=O)(=O)c1ccc(-c2nnc(NC(=O)c3ccco3)o2)cc1`: the inhibition was found to be 43.1%.
For the compound `Cc1ccc2nsnc2c1NC(=O)c1ccc([N+](=O)[O-])o1`, the inhibition is 75.4%.
For `CS(=O)(=O)c1ccccc1-c1nnc(NC(=O)c2ccco2)o1`, the inhibition came to 38.6%.
The figure for `Cc1ccc(C)c(-c2nnc(NC(=O)CCS(=O)(=O)c3ccc(F)cc3)o2)c1` is 41.4%.
For the compound `O=C(Nc1nnc(-c2ccco2)o1)c1ccc(S(=O)(=O)N2CCCC2)cc1`, the inhibition amounted to 25.6%.
For the compound `Cc1ccc(NC(=O)c2ccco2)cc1C`, the inhibition was found to be 60.8%.
In the case of `Cc1nc(-c2ccc(NC(=O)C(C)(C)C)cc2)c(-c2ccccc2)o1`, the inhibition was -0.61%.
`Nc1cccc(C(=O)OCC(=O)NC2CCCc3ccccc32)c1` (stereo not drawn): the inhibition is 6.1%.
In the case of `O=C1c2ccccc2C(=O)N1CCOc1cccc(Br)c1` it was 53.6%; in that of `CCCCCC(=O)N/N=C(\C)c1ccc(NC(=O)c2ccco2)cc1`, 10.3%.
In the case of `CCNC(=O)C(=O)Nc1ccc(OC)c(Cl)c1` it was -0.29%.
In the case of `COc1ccc(Cc2nc3ccc(C(=O)N4C[C@@H](C)O[C@@H](C)C4)cc3o2)cc1OC` it was 17.8%; in that of `c1ccc(-c2nn3c(C4CCCCC4)nnc3s2)nc1`, 9%; in that of `Cc1nc(N2CCN(Cc3ccccc3)CC2)nc2c1C(=O)CC(c1ccco1)C2` (stereo not drawn), 3.19%.
For `COc1cccc(-c2cccc(NC(=O)C3CCN(Cc4cccc(C)n4)CC3)c2)c1`, the inhibition came out at 5.93%.
The figure for `CCc1ccc(NC(=S)N2CCN(C)CC2)cc1` is -4.9%.
The figure for `COc1ccc([N+](=O)[O-])cc1NC(=O)CCCOc1ccccc1` is 12.4%; for `Cc1ccc(C(=O)Nc2ccc(Oc3cccc(C(F)(F)F)c3)nc2)cc1` it is -15.4%.
`Cc1ccc(-c2nnc(-c3ccc(NC(=O)c4ccco4)cc3)o2)cc1`: the inhibition was -12.3%.
As for `COc1cc(-c2nnc(NC(=O)c3ccco3)o2)cc(OC)c1OC`, the inhibition came out at 12.9%.
Regarding `COc1ccc(CN2C(=O)c3ccccc3C2OC)cc1` (stereo not drawn), the inhibition was 43.5%.
In the case of `O=C(NCc1ccccc1)c1nc(-c2cccs2)no1` it was 15.8%; in that of `COc1ccc(CCNC(=O)c2nc(-c3cccs3)no2)cc1OC`, 62.8%.
The figure for `CC(=O)c1ccccc1Oc1cc(NN2CCCCC2)c([N+](=O)[O-])cc1[N+](=O)[O-]` is 30.5%; for `Cc1ccc(S(=O)(=O)N2CCCC2C(=O)NC2CCCCC2)cc1` (stereo not drawn) it is 13.2%; for `Nc1ccc2oc3ccccc3c2c1` it is 68.5%.
In the case of `Nc1ccc(C#Cc2ccc3c(=O)c4ccccc4oc3c2)cc1` it was 11.2%; in that of `Cc1sc(NC(=O)c2oc3ccccc3c2C)c(C#N)c1C`, 0.16%; in that of `NS(=O)(=O)c1ccc(CCNCc2cc(Br)ccc2OCc2ccccc2)cc1`, 36%.
For `CCOc1ccc(N(C(=O)c2ccc(S(=O)(=O)N3CCCC3)cc2)C2C=CS(=O)(=O)C2)cc1` (stereo not drawn), the inhibition was determined as 2.41%.
The figure for `CCN(CCn1cccn1)Cc1cn[nH]c1-c1ccc(-c2ccccc2)cc1` is 23%; for `CCCC(=O)NC1C2CC3CC(C2)CC1C3` (stereo not drawn) it is 66.5%.
Regarding `O=C(CNCc1ccccc1)NC1C2CC3CC(C2)CC1C3` (stereo not drawn), the inhibition was 7.24%.
Turning to `Cc1ccc(S(=O)(=O)N2CCC(C(=O)NC3CC(C)(C)NC(C)(C)C3)CC2)cc1`, the inhibition is -9.46%.
`O=C(CC1SC(N2CCCCC2)=NC1=O)Nc1cccc(C(=O)O)c1` (stereo not drawn): the inhibition is -10.1%.
In the case of `CC(=O)OCCCNc1cc(Sc2nc3ccccc3s2)c2nonc2c1[N+](=O)[O-]` it was 7.19%.
Consider `COC(=O)CCSc1cc(NCCOC(C)=O)c([N+](=O)[O-])c2nonc12`, for which the inhibition is 72.4%.
In the case of `CC(=O)OCCNc1cc(SC(C)C)c2nonc2c1[N+](=O)[O-]` it was 65.7%; in that of `CCCSc1cc(NCCOC(C)=O)c([N+](=O)[O-])c2nonc12`, 74.5%; in that of `Cn1ccnc1Sc1cc(NCCCO)c([N+](=O)[O-])c2nonc12`, 77.2%.
With `O=[N+]([O-])c1c(NCCCO)cc(SCc2ccco2)c2nonc12`, the inhibition was 70.1%.
In the case of `Cc1cc2c(C)c(C)c(=O)[nH]c2cc1N` it was 6.16%; in that of `Cc1occc1C(=O)NNC(=O)NC12CC3CC(CC(C3)C1)C2`, 1.27%; in that of `O=C(NCc1ccccn1)c1cccc(S(=O)(=O)N2CCCCC2)c1`, -1.8%.
Regarding `COc1ccc(C(=O)NNC(=O)CCC(=O)NNC(=O)c2ccc(OC)cc2)cc1`, the inhibition was 8.31%.
The figure for `CCNc1nc(NCC)n2c(SCc3nc4ccccc4c(=O)[nH]3)nnc2n1` is 48.6%.
